From ChEMBL document CHEMBL1961873, “Compounds: GSK PKIS; Assays: Nanosyn kinase panel” (2012) come the findings set out here.

In assay [1] the target is T1, Tyrosine-protein kinase ITK/TSK (Homo sapiens) (UniProt Q08881).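 Further: values are mean percent inhibition of ITK from the GSK PKIS screen.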
T1 sequence (whole entry): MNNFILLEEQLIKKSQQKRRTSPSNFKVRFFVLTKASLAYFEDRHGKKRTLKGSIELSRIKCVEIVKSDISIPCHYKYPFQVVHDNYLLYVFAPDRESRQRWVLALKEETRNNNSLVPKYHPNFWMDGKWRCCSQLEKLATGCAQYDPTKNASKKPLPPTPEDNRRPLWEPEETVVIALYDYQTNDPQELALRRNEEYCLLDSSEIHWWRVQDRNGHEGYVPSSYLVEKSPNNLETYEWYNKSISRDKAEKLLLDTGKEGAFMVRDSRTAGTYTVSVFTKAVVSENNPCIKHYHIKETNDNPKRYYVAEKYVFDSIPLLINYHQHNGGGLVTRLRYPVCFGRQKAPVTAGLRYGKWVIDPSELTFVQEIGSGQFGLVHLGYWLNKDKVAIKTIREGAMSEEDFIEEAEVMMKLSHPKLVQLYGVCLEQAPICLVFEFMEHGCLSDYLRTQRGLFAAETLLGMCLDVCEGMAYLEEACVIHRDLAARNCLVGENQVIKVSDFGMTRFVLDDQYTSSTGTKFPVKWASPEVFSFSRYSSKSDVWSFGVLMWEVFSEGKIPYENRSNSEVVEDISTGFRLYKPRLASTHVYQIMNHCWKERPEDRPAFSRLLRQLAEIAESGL
The settings on record: at 1 µM.

Assay [2] concerns the target Tyrosine-protein kinase JAK1 (Homo sapiens) (UniProt P23458). The settings on record: at 0.1 µM.
For assay [3] the target is unchanged. To be noted: at 1 µM.
The target in assay [4] is Tyrosine-protein kinase JAK2 (Homo sapiens) (UniProt O60674). The settings on record: at 0.1 µM.
Chain of Tyrosine-protein kinase JAK2 (Homo sapiens) (O60674 whole entry): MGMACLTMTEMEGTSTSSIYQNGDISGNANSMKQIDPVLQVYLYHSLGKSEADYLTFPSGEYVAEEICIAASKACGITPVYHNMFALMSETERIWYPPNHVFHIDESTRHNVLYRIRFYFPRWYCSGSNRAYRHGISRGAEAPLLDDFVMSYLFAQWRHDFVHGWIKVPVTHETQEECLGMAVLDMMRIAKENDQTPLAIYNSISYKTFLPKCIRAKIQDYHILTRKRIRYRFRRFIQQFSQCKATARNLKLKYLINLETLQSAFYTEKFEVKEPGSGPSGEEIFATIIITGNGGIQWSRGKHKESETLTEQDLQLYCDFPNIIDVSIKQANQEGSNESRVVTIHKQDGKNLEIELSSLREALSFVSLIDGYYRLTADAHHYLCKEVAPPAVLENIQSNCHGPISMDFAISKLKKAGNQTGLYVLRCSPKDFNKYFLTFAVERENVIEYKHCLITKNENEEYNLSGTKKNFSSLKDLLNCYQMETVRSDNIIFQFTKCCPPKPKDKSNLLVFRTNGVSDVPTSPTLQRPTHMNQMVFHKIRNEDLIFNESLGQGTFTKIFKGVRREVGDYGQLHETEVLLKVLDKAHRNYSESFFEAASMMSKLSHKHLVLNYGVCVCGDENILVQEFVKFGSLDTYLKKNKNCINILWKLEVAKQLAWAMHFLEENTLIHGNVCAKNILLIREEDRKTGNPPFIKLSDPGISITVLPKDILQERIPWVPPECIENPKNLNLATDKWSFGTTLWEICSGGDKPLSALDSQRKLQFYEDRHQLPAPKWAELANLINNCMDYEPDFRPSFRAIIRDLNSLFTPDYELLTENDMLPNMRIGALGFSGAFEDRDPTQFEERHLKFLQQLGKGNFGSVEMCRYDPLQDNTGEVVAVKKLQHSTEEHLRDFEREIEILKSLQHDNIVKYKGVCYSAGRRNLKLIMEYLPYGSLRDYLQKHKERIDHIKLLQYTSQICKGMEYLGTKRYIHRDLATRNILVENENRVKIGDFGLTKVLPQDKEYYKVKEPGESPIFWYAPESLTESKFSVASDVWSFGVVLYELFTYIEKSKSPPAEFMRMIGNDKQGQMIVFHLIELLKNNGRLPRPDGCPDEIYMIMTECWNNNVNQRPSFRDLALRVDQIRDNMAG
The target is the same in assay [5]. To be noted: at 1 µM.
Assay [6] addresses T2, Tyrosine-protein kinase JAK3 (Homo sapiens) (UniProt P52333).
T2 sequence (whole entry): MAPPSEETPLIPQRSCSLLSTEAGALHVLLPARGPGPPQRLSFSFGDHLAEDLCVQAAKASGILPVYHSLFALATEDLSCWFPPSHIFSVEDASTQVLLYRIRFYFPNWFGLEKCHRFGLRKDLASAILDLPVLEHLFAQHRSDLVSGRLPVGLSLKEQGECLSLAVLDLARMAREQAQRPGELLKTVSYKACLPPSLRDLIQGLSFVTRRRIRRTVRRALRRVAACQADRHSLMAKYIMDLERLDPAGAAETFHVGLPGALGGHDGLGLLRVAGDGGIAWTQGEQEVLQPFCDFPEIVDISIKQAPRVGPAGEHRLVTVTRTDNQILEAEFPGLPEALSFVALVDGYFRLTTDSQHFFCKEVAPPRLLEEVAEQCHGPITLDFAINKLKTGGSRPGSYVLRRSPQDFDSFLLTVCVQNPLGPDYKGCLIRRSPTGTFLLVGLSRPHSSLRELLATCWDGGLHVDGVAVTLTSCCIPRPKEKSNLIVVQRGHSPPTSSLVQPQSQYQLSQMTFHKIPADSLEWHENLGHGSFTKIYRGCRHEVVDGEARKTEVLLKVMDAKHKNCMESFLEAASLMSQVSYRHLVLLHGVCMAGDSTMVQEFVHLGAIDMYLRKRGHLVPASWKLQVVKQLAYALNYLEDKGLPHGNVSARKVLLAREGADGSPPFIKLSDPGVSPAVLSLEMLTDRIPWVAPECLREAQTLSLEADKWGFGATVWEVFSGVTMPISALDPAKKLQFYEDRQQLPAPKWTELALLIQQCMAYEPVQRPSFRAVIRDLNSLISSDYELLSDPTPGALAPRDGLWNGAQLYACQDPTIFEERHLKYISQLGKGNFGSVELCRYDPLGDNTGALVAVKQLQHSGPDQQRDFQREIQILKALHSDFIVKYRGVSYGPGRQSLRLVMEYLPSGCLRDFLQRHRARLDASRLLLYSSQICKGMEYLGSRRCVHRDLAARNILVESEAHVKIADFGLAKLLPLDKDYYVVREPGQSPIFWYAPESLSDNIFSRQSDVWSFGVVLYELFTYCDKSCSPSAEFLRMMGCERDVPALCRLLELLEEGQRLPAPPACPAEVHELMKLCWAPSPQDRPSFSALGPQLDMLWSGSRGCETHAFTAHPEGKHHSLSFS
To be noted: at 0.1 µM.

Assay [7] addresses T2, Tyrosine-protein kinase JAK3 (Homo sapiens). The settings on record: at 1 µM.
Assay [8] addresses Vascular endothelial growth factor receptor 2 (Homo sapiens) (UniProt P35968). The settings on record: at 0.1 µM.
The target is the same in assay [9]. To be noted: at 1 µM.
Assay [10] has as its target Mast/stem cell growth factor receptor Kit (Homo sapiens) (UniProt P10721). To be noted: at 0.1 µM.
Assay [11] shares this target. To be noted: at 1 µM.
The subject of assay [12] is Mast/stem cell growth factor receptor Kit (Homo sapiens), P10721 [D816V]. The settings on record: at 0.1 µM.
The test system is the same in assay [13]. To be noted: at 1 µM.
The test system of assay [14] is Mast/stem cell growth factor receptor Kit (Homo sapiens), P10721 [T670I]. To be noted: at 0.1 µM.
Chain of Mast/stem cell growth factor receptor Kit (Homo sapiens), P10721 [T670I] (P10721 whole entry T670I): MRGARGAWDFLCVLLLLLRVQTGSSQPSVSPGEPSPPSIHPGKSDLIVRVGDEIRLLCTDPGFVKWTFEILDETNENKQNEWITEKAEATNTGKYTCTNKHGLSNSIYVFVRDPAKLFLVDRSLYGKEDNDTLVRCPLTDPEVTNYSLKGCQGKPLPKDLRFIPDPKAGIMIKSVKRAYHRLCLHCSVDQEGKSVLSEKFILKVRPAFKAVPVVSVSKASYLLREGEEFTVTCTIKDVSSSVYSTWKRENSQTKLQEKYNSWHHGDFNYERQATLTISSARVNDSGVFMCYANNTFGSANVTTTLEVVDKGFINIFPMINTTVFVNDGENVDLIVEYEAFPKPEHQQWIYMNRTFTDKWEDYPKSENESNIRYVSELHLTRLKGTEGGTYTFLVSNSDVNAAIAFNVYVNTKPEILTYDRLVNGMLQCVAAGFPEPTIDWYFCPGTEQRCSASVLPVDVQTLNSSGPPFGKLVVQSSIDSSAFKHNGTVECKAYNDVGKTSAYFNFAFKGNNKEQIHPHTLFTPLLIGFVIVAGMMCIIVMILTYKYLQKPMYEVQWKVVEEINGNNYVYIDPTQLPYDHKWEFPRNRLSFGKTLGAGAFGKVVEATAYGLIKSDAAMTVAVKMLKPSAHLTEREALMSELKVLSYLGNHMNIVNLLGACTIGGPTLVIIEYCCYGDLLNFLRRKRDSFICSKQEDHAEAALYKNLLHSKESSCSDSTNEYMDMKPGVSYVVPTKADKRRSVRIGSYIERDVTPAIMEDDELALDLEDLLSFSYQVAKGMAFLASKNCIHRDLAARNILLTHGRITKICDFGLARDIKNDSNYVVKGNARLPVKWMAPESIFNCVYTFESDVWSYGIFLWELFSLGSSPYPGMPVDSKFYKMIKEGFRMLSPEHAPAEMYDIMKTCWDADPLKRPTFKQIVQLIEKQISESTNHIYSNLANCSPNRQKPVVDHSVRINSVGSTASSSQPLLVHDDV
Assay [15] shares this test system. To be noted: at 1 µM.
Assay [16] concerns Mast/stem cell growth factor receptor Kit (Homo sapiens), P10721 [V560G]. To be noted: at 0.1 µM.
Chain of Mast/stem cell growth factor receptor Kit (Homo sapiens), P10721 [V560G] (P10721 whole entry V560G): as the sequence (P10721 whole entry T670I) above, with V560G, I670T counted along it
Assay [17] has the same test system. To be noted: at 1 µM.
For assay [18], the target named is Tyrosine-protein kinase Lck (Homo sapiens) (UniProt P06239). The settings on record: at 0.1 µM.
Chain of Tyrosine-protein kinase Lck (Homo sapiens) (P06239 2-509 limits assumed): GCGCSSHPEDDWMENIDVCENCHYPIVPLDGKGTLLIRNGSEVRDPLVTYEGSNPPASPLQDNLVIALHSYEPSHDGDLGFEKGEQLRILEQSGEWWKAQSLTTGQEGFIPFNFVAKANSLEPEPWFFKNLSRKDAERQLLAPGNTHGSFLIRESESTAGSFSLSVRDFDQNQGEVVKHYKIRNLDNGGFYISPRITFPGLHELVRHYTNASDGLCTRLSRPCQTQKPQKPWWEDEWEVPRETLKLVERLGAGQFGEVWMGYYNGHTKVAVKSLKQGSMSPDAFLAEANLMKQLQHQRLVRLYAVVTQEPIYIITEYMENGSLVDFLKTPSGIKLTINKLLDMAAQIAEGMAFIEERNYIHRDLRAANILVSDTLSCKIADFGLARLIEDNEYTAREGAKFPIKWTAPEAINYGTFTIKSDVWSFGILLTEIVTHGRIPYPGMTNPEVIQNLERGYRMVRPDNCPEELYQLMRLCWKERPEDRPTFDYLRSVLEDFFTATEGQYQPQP
Assay [19] shares this target. The settings on record: at 1 µM.
For assay [20], the target named is Leukocyte tyrosine kinase receptor (Homo sapiens) (UniProt P29376). The settings on record: at 0.1 µM.
Chain of Leukocyte tyrosine kinase receptor (Homo sapiens) (P29376 whole entry): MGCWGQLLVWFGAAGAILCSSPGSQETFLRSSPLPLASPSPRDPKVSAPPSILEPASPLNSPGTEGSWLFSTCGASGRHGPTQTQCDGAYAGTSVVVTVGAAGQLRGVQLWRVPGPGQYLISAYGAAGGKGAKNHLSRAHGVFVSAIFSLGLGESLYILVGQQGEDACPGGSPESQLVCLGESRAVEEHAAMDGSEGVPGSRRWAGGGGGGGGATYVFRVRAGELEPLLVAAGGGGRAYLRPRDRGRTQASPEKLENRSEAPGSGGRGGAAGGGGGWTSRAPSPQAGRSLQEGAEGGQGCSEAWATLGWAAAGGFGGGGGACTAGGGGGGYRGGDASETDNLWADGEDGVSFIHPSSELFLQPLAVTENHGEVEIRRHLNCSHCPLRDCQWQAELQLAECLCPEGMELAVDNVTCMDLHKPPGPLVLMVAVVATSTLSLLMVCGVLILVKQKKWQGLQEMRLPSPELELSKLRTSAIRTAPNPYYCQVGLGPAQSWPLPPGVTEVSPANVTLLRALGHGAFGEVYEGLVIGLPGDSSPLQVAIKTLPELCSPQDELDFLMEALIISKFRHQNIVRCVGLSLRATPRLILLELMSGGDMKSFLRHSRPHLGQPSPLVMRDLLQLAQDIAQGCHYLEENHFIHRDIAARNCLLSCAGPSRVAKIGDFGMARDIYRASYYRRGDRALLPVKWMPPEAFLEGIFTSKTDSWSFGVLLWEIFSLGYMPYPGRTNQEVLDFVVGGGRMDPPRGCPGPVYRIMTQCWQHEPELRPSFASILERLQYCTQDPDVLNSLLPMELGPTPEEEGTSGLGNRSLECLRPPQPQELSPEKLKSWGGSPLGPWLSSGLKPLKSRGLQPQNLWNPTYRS

One may read the inhibition as the drop in the measured response relative to a control, in per cent.

Chain of Tyrosine-protein kinase JAK1 (Homo sapiens) (P23458 whole entry): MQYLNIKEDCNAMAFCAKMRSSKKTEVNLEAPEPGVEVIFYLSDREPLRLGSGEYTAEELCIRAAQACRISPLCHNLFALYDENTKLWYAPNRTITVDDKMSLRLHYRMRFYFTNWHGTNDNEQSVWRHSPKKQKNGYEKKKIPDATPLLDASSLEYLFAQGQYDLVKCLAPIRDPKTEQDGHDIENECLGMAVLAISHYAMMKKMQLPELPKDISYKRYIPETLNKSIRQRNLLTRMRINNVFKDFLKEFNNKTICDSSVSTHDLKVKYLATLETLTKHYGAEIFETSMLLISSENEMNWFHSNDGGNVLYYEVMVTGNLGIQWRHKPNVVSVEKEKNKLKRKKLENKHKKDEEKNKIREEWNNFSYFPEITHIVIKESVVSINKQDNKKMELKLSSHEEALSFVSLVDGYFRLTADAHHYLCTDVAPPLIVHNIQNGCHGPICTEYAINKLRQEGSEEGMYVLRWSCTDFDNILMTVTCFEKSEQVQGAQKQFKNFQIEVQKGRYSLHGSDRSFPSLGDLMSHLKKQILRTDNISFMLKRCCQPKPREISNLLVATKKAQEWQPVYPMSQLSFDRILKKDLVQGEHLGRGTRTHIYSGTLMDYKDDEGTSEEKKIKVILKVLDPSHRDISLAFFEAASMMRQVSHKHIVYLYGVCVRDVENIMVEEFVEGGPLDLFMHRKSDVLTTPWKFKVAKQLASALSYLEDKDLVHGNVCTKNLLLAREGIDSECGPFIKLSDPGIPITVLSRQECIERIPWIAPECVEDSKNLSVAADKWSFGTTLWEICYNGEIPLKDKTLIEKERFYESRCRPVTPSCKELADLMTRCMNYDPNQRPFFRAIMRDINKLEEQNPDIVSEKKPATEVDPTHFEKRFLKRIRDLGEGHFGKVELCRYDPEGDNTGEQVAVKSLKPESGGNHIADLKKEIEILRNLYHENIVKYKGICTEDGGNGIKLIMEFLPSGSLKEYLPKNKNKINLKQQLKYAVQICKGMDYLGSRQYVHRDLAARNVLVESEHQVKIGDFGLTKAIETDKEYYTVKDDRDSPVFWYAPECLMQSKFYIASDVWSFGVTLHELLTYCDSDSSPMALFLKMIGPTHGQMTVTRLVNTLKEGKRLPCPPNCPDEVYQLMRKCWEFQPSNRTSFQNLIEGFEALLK
Chain of Mast/stem cell growth factor receptor Kit (Homo sapiens) (P10721 whole entry): as the sequence (P10721 whole entry T670I) above, with I670T counted along it
Chain of Mast/stem cell growth factor receptor Kit (Homo sapiens), P10721 [D816V] (P10721 whole entry D816V): as the sequence (P10721 whole entry T670I) above, with I670T, D816V counted along it

Turning to `CS(=O)(=O)CCNCc1ccc(-c2ccc3ncnc(Nc4ccc(OCc5cccc(F)c5)c(C(F)(F)F)c4)c3c2)o1`, the inhibition is 0.72% in assay [1]; 3.98% in assay [2]; 13.3% in [3]; 0.47% in assay [4]; 1.17% in [5]; -0.58% in assay [6]. The inhibition in assay [7] was -0.15%; in [8] it was 3.99%; in assay [9], 3.93%; in assay [10] it was 3.96%; in assay [11] it was 4.6%; in assay [12] it was 5.18%. Besides, the inhibition in [13] was 2.67%; in [14], 4.9%; in [15], 4.53%; in [16] it was -3.52%; in assay [17], -0.7%; in assay [18] it was 1.82%. Moreover, the inhibition in [19] amounted to 3.95%; in [20] it was 3.59%.

In the case of `Fc1cccc(COc2ccc(Nc3ncnc4sc(-c5cccs5)cc34)cc2Cl)c1`, the inhibition is 1.32% in [1]; -0.79% in [2]; -0.37% in assay [3]; -0.63% in assay [4]; 0.58% in [5]; 1.46% in [6]. Besides, the inhibition is 1.31% in assay [7]; 4.41% in assay [8]; 7.67% in [9]; 9.52% in assay [10]; 6.67% in [11]; 4.5% in assay [12]. In addition, the inhibition was 1.72% in assay [13]; 1.75% in [14]; 2.96% in assay [15]; 4.3% in assay [16]; 2.12% in [17]; 0.99% in assay [18]. The results for the inhibition in assay [19] and in assay [20] were 3.56% and -0.03%, respectively.

`NCc1ccc(-c2nc(-c3ccc(Cl)c(O)c3)c(-c3ccncc3)[nH]2)cc1`: the inhibition in assay [1] was 1.29%; in [2], -0.11%; in [3], 2.34%; in assay [4], 0.65%; in assay [5], 0.75%; in [6], 1.4%. The inhibition in [7] came to 1.41%; in [8] it was 69.2%; in assay [9] it was 74.8%; in [10], 0.79%; in assay [11], 2.11%; in assay [12] it was 1.93%. Also, the inhibition in [13] was 5.11%; in assay [14], -0.4%; in assay [15] it was 0.77%; in assay [16], 1.37%; in assay [17], 6.11%; in [18], 5.93%. The inhibition was determined as 33% in assay [19] and 1% in assay [20].

As for `CCCN1CCC(Oc2cc(Nc3nc(Nc4cccc(F)c4C(N)=O)c4cc[nH]c4n3)c(OC)cc2Cl)CC1`, the inhibition is 1.18% in assay [1]; -1.95% in [2]; -2.49% in assay [3]; 0.96% in [4]; 1.42% in [5]; 0.62% in [6]. Also, the inhibition is 1.56% in [7]; 9.18% in assay [8]; 18.5% in [9]; -0.76% in assay [10]; 2.77% in assay [11]; -2.42% in assay [12]. The inhibition in [13] was -0.61%; in assay [14], -1.82%; in assay [15], 3.06%; in assay [16] it was 5.14%; in assay [17] it was 6.37%; in assay [18] it was -0.28%. Further, the inhibition in assay [19] came to 4.94%; in [20], 16.4%.

For the molecule `Cc1nnc(-c2ccc(C)c(-c3ccc(C(=O)Nc4cccc(C#N)c4)cc3)c2)o1`, the inhibition in assay [1] was 0.58%; in assay [2] it was 1.77%; in assay [3], 6.74%; in assay [4], -0.14%; in assay [5] it was -0.34%; in assay [6], -1.17%. Moreover, the inhibition in assay [7] came to 1.29%; in [8], 3.3%; in [9], 7.82%; in [10] it was 5.68%; in [11], 6.9%; in [12], 2.18%. Besides, the inhibition in assay [13] was 2.02%; in [14] it was 0.85%; in [15], 1.69%; in assay [16] it was 0.81%; in assay [17], 2.86%; in [18], 1.89%. Further, the inhibition in assay [19] was 2.99%; in [20], 2.14%.

For `Fc1cccc(COc2ccc(Nc3ncnc4cc(-c5ccc[nH]5)sc34)cc2Cl)c1`, the inhibition is -1.9% in assay [1]; 2.84% in assay [2]; 13.6% in [3]; 1.26% in [4]; 3.62% in [5]; -3.97% in assay [6]. The inhibition is -1.5% in [7]; 6.01% in [8]; 11.8% in assay [9]; 2.16% in [10]; 2.05% in assay [11]; 0.67% in assay [12]. The inhibition in [13] is 1.62%; in [14], 1.82%; in [15], 2.49%; in assay [16], 0.61%; in assay [17] it was 1.53%; in assay [18], -1.91%. Moreover, the figures for the inhibition in [19] and in assay [20] were 2.29% and 2.11%, respectively.
